In the library only some 2.2% were active in any assay of this set; here they are far more common.
Mito fusion yeast – mitochondrial division inhibition or fusion activation | Potency, µM (top dose mostly 46.1 µM), usual class: activators | S. cerevisiae fusion-defective mutant growth rescue, CellTiterGlo 48 h | 320,000 tested, 0.23% active | AID 485298; note: nearly all actives have a fitted effect of over 45% in size
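Compounds are tested for their ability to restore growth of mitochondrial fusion-defective yeast strains at non-permissive 37C in YPEG medium over 48 hours. Viability is quantified by luciferase luminescence.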
aSyn rescue – rescues yeast growth from alpha-synuclein toxicity; Potency, µM (doses to about 46.1 µM), most hits filed as activators; Yeast expressing alpha-synuclein, growth rescue, BacTiter-Glo, 24 h; AID 652106; 370,000 tested, 0.14% active; note: nearly all actives have a fitted effect of over 65% in size
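Readout is rescue of growth in alpha-synuclein-expressing yeast, so inhibitors of toxicity appear as activators. Growth after 24 hr at 30 deg C in galactose medium is quantified by luminescence.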
FUS yeast rescue – suppressors of FUS proteinopathy in yeast. S. cerevisiae FUS-expressing, growth rescue, OD600, 24 h. Potency, µM (series often up to 76.6 µM), most hits filed as activators. 390,000 tested, 0.24% active. AID 1347120; note: nearly all actives have a fitted effect of over 55% in size
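S. cerevisiae expressing FUS from galactose induction served as the toxicity model. Growth after 24hr at 30C, read as absorbance at 600 nm, indicates suppression of toxicity; compounds dosed at several concentrations.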
TDP43 rescue – TDP-43 toxicity inhibition in yeast | 410,000 tested, 1.8% active | Potency, µM (top dose mostly 46.1 µM), actives largely listed as activators | TDP-43 expressing yeast growth rescue, BacTiter-Glo, 24 h; note: nearly all actives have a fitted effect of over 50% in size
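Galactose-induced TDP-43 yeast, OD600=0.02, compound pinned; 24 hr, 30 deg C; BacTiter-Glo luminescence for growth. Inhibitors of TDP-43 toxicity read as activators.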
Abeta rescue – A-beta toxicity reversal in yeast. yeast expressing A-beta42, growth rescue, OD600, 48 h; response scale: 0% DMSO, 100% iron-clioquinol control. Potency, µM (titrated, usually from 46.1 µM), usual class: activators. 410,000 tested, 0.063% active. AID 1347071; note: nearly all actives have a fitted effect of over 55% in size
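Growth rescue measured by 600 nm absorbance after 48 h yeast culture at 30 C with compound. Values normalized between DMSO and an equimolar ferric chloride plus clioquinol control.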
Large screens that a line does not name were inactive. Calls come from the whole dose curve; as a rule, active = well fitted curve in the direction sought with a large enough effect; inconclusive = small, poorly fitted or top-dose-only effect, or another doubt; inactive = no such curve, though single readings can be large; an effect the other way counts as inactive or inconclusive.

CCc1ccc2oc(-c3cc(N=Cc4cccc(OC)c4O)ccc3O)nc2c1	TDP43 rescue 15.8µM
CC(=O)c1sc(NC(=O)c2ccc(Br)o2)nc1C	TDP43 rescue 11.2µM
COc1ccc(CC(=O)N2CCc3cc(OC)c(OC)cc3C2COc2ccc(F)cc2)cc1 (configuration not stated)	FUS yeast rescue inconclusive (no result: Mito fusion yeast, aSyn rescue, TDP43 rescue)
Cc1noc(C)c1C(=O)Nc1ccc(-c2nnc3n2CCCCC3)cc1	none (no result: FUS yeast rescue)
COc1ccc(CNC(=O)COc2cc(O)c3c(c2)OC(C)(C)CC3=O)cc1	TDP43 rescue 11.2µM
OC(Cc1ccc2ccccc2n1)c1c(Cl)cccc1Cl (configuration not stated)	none (no result: Mito fusion yeast, FUS yeast rescue, TDP43 rescue, Abeta rescue)
CCN(C(=O)COC(=O)c1c(NC(C)=O)sc(C)c1C)c1c(N)n(Cc2ccccc2)c(=O)[nH]c1=O	none (no result: Mito fusion yeast)
Cc1ccc(Nc2nc(CSc3nnnn3-c3ccccc3)cs2)cc1	TDP43 rescue 14µM
COc1ccc(/C=C2\SC(=O)NC2=S)cc1OC	TDP43 rescue 8.9µM
COc1ccc(S(=O)(=O)NC2CC3CCC2C3)cc1Br (configuration not stated)	TDP43 rescue inconclusive
CCCN(CC1CC1)c1nc(C)nc2c1nnn2Cc1ccccc1	none (no result: Mito fusion yeast, aSyn rescue, TDP43 rescue, Abeta rescue)
COc1ccc(-c2csc(Nc3ncccc3C)n2)cc1OC	TDP43 rescue 14µM
COc1ccc(NC(=O)C2CC(c3c(F)cccc3Cl)=NO2)cc1 (configuration not stated)	TDP43 rescue 12.6µM
CCCCN1C(=O)NC(c2cccc([N+](=O)[O-])c2)C(C(=O)OCC)=C1C (configuration not stated)	none (no result: Mito fusion yeast)
Cc1ccc(C)c(CN2CCCN(Cc3ccc(F)cc3)S2(=O)=O)c1	none (no result: Mito fusion yeast, aSyn rescue)
COC(=O)c1sc(Nc2ccccc2)nc1C	TDP43 rescue 12.6µM
Cc1cccc2sc(N(Cc3cccnc3)C(=O)CCS(=O)(=O)c3ccccc3)nc12	none (no result: Mito fusion yeast, aSyn rescue)
C=CCn1c(O)c(N=NC(=S)Nc2cccc(OC)c2)c2ccccc21	aSyn rescue 22.4µM, TDP43 rescue 15.8µM, Abeta rescue inconclusive
O=[N+]([O-])c1cc(S(=O)(=O)Oc2ccccc2)ccc1Cl	TDP43 rescue 11µM (no result: Mito fusion yeast, FUS yeast rescue)
Cc1ccc(Nc2nc(CSc3nnc(-c4ccccc4)n3C)cs2)cc1	TDP43 rescue 18µM
C=CCc1cccc(C=NNC(=O)c2ccco2)c1O	none (no result: Mito fusion yeast, aSyn rescue, TDP43 rescue, Abeta rescue)
Cc1ccc(S(=O)(=O)c2cn(Cc3cccc(F)c3)c3cc(N4CCCC4)c(F)cc3c2=O)cc1	none (no result: Mito fusion yeast, aSyn rescue)
CC(=O)c1sc(NC(=O)c2ccc(Cn3cc(Br)cn3)o2)nc1C	none
C[C@@H]1CN([C@H](C)CO)C(=O)c2cccc(NC(=O)NC3CCCCC3)c2O[C@@H]1CN(C)C(=O)Nc1ccc(C(F)(F)F)cc1	FUS yeast rescue 31.6µM (no result: Mito fusion yeast)
Cc1ccc(CNC(=O)C(Cc2ccccc2)NS(=O)(=O)c2cccs2)cc1 (configuration not stated)	none
N/C(=N\OC(=O)c1ccc(Cl)cc1Cl)c1ccncc1	none
COc1ccc(-c2ccc(C(=O)NC3CCCCC3)c3occc23)c(C)c1	TDP43 rescue 13µM (no result: Mito fusion yeast)
CC(=O)c1cc(C#N)c(SCCC(C)C)nc1C	Mito fusion yeast inconclusive, TDP43 rescue inconclusive
COc1ccc(C)cc1NC(=O)CSc1nnc(COc2ccc(C)cc2)n1Cc1ccco1	TDP43 rescue 15.8µM
N/C(Cc1ccc([N+](=O)[O-])cc1)=N\OC(=O)c1ccc([N+](=O)[O-])cc1	TDP43 rescue 18µM (no result: FUS yeast rescue)
Oc1ccc(Br)cc1-c1cc(-c2ccccc2Cl)[nH]n1	none
CCOC(=O)N/N=C/c1ccc(Oc2ccccc2)cc1	TDP43 rescue 18µM, Abeta rescue inconclusive
COc1ccc(OC)c(NC(=O)c2ccc(NC(C)=O)cc2)c1	none
Cc1ccc(SCc2cc(=O)n3ccsc3n2)c(C)c1	none (no result: aSyn rescue, FUS yeast rescue, TDP43 rescue, Abeta rescue)
CCCCCCCCN1C(=O)[C@H](CC(=O)NCc2ccc(OC)c(OC)c2)C[C@@]2(C(=O)OC)CC(C)(C)CC=C12	aSyn rescue inconclusive, FUS yeast rescue inconclusive, TDP43 rescue 22µM (no result: Mito fusion yeast)
O=C(c1cc(COc2ccc(F)cc2Cl)on1)N1CCN(c2cnccn2)CC1	TDP43 rescue 32µM (no result: FUS yeast rescue)
CCC(C)c1ccc(OCC(=O)Nc2cccc(-c3nc4ncccc4o3)c2)cc1 (configuration not stated)	FUS yeast rescue inconclusive, TDP43 rescue inconclusive (no result: Mito fusion yeast, aSyn rescue)
Cc1nn2c(-c3ccccc3)ccnc2c1Br	TDP43 rescue 20µM
COc1ccc(Cn2c(C(=O)O)c(CNCCc3cc(OC)ccc3OC)c3ccc(C)cc32)cc1	FUS yeast rescue 28µM (no result: Mito fusion yeast, aSyn rescue)
COc1cc(NC(=O)Cn2ccn(Cc3ccccc3OC)c(=O)c2=O)cc(OC)c1	none (no result: Mito fusion yeast, aSyn rescue)
O=[N+]([O-])c1cccc(-c2ccc(SCc3cccnc3)nn2)c1	TDP43 rescue 15.8µM
COc1ccc(OC)c(S(=O)(=O)NC(=O)C2(C)CCN2C(=O)c2ccco2)c1 (configuration not stated)	none (no result: Mito fusion yeast)
c1csc(CSc2nnc3sc4ccccc4n23)c1	TDP43 rescue 14.1µM
N/C(=N\OC(=O)c1ccco1)c1ccccc1	TDP43 rescue inconclusive
COc1ccc(F)cc1NC(=O)C1CCN(c2nc(-c3ccc(OC)c(OC)c3)no2)CC1	none (no result: Mito fusion yeast, aSyn rescue)
Cc1ccc(C2=C(c3ccc([N+](=O)[O-])cc3)C(=O)OC2)cc1C	TDP43 rescue 12.6µM
COC1=CC(=O)c2nc(Cl)ccc2C1=O	aSyn rescue inconclusive, TDP43 rescue 13µM (no result: Mito fusion yeast)
NC(=S)N/N=C\c1c2ccccc2cc2ccccc12	aSyn rescue inconclusive, TDP43 rescue 20µM, Abeta rescue inconclusive
C[C@H](NC(=O)/C=C/[C@H]1O[C@@H](n2ccc(=O)[nH]c2=O)[C@H](O)[C@@H]1O)C(=O)O	none (no result: Mito fusion yeast)
CCC(Oc1ccccc1F)C(=O)N1CCC(c2nc3ccccc3s2)CC1 (configuration not stated)	TDP43 rescue 25µM (no result: Mito fusion yeast, aSyn rescue)
COC(=O)c1ccc(CSc2nnc(Nc3ccc(OC)cc3)s2)o1	none
COc1ccc(NC(=O)c2ccc3ncsc3c2)cc1	TDP43 rescue 7.1µM, Abeta rescue inconclusive
O=C(Nc1ccc(Br)cc1)c1ccc2ncsc2c1	TDP43 rescue 3.2µM
Cc1ccc(CNC(=O)C(Cc2ccccc2)NS(=O)(=O)c2ccc(Br)s2)cc1 (configuration not stated)	Mito fusion yeast 17.8µM

High-throughput results deposited in PubChem by National Center for Advancing Translational Sciences (NCATS).
